PubChem BioAssay (NCATS)
Results filed as inconclusive are left out. Entries that show only a call come without a potency. Activity calls are given as the source filed them. Calls come from the whole dose curve; as a rule, active = well fitted inhibition curve with a large enough effect; inconclusive = small, poorly fitted or top-dose-only effect, or effect the other way; inactive = no such curve, though single readings can be large or run the other way.

Test: Quantitative high throughput screen for delayed death inhibitors of the malarial parasite plastid, 96 hour incubation (AID 488745); note: nearly all actives have a fitted effect of over 70% in size
Details: Plasmodium falciparum growth; series mostly up to 28.7 µM
Excerpt: NIH Molecular Libraries Probe Production Network [MLPCN]
NIH Chemical Genomics Center [NCGC]
Assay Provider: David Fidock and Eric Ekland, Columbia University
The goal of this screen is to discover new antimalarial compounds that act by inhibiting the development of the apicoplast in the malarial parasite Plasmodium falciparum. The biochemical processes that make this organelle essential for erythrocytic stage parasites are not well understood. However, antibiotics such as azithromycin and tetracycline, which target the apicoplast translational machinery, have a potent antimalarial effect.
We have developed a cell-based assay that measures parasite growth based on the expression of an integrated copy of a firefly luciferase reporter. To detect small molecules that cause this 'delayed death' phenotype, erythrocytes infected with the luciferase-expressing parasites were incubated with compounds for either one or two generations, corresponding to 48 and 96 hours, respectively. Compounds that inhibit parasite growth in the second generation, but not the first, should be enriched in antimalarials that target the apicoplast. Growth inhibition is detected by a decrease in luciferase activity
Four microliters of culture medium (RPMI 1640 with 0.5% w/v Albumax (GIBCO), 24 mM sodium bicarbonate and 10 ug/mL gentamycin) were dispensed by a Multi-drop Combi into white solid 1536-well plates (Grenier) and 23 nL compound was added by a pin tool. Four microliters of infected erythrocytes (2% hematocrit, 0.1% parasitemia final concentration) in culture medium were dispensed and the plates incubated for 96 hours at 37 C in 5% CO2. Two microliters of luciferase detection reagent was added and luminescence was detected by a ViewLux (PerkinElmer) reader
Potency is the fitted concentration of half-maximal effect.

Which Potency does the source give for `O=C(CCNNC(=O)c1ccncc1)NCc1ccccc1` here?
Its Potency is “inactive”.

With `Nc1c2c(nc3ccccc13)CCCC2O` (stereo not given) as the compound, how does the Potency read?
The Potency was “inactive”.

Which Potency does the source give for `O=C(CCCN1CCC(O)(c2cccc(C(F)(F)F)c2)CC1)c1ccc(F)cc1` here?
The Potency was 9.28 µM (active).

Which Potency does the source give for `CC(C)[N+](C)(CCOC(=O)C1c2ccccc2Oc2ccccc21)C(C)C` here?
The Potency was 3.29 µM (active).

Which Potency does the source give for `CC(C(=O)O)c1ccc(CC2CCCC2=O)cc1` (stereo not given) here?
The Potency was “inactive”.

Which Potency does the source give for `CN1CCN(CC(=O)N2c3ccccc3C(=O)Nc3cccnc32)CC1` here?
The Potency was “inactive”.

With `CC(C)COCC(CN(Cc1ccccc1)c1ccccc1)N1CCCC1` (stereo not given) as the compound, how does the Potency read?
The Potency was “inactive”.

With `Cc1nc2c([nH]1)c(=O)n(C)c(=O)n2Cc1ccco1` as the compound, how does the Potency read?
Its Potency is “inactive”.

Which Potency does the source give for `CCn1ccnc1CC1COc2ccccc2O1` (stereo not given) here?
Its Potency is “inactive”.

With `Cc1ccc(/C(=C\CN2CCCC2)c2ccccn2)cc1` as the compound, how does the Potency read?
The Potency was “inactive”.

For `NC(=O)N1c2ccccc2C=Cc2ccccc21`, which Potency is on record?
Its Potency is “inactive”.

Which Potency does the source give for `CC(=O)OCC1=C(C(=O)O)N2C(=O)[C@@H](NC(=O)Cc3cccs3)[C@H]2SC1` here?
Its Potency is “inactive”.

Which Potency does the source give for `C[C@]12CCC(=O)C=C1CC[C@@H]1[C@@H]2C(=O)C[C@@]2(C)[C@H]1CC[C@]2(O)C(=O)CO` here?
The Potency was “inactive”.

With `CC(=O)OC(C)C[N+](C)(C)C` (stereo not given) as the compound, how does the Potency read?
The Potency was “inactive”.

For `Cc1cc(C)c(/C=C2\C(=O)Nc3ccccc32)[nH]1`, which Potency is on record?
The Potency was “inactive”.

For `COC(=O)[C@H]1[C@H]2C[C@@H]3c4[nH]c5cc(OC)ccc5c4CCN3C[C@H]2C[C@@H](OC(=O)c2cc(OC)c(OC)c(OC)c2)[C@@H]1OC`, which Potency is on record?
Its Potency is 0.928 µM (active).

With `CNC1(C)C2CCC(C2)C1(C)C` (stereo not given) as the compound, how does the Potency read?
The Potency was “inactive”.

For `CCN1CCc2nc(N)oc2CC1`, which Potency is on record?
The Potency was “inactive”.

Which Potency does the source give for `Cc1ccc(Cl)c(Nc2ccccc2C(=O)O)c1Cl` here?
The Potency was “inactive”.

Which Potency does the source give for `Fc1ccc(C(c2ccc(F)cc2)N2CCN(C/C=C/c3ccccc3)CC2)cc1` here?
The Potency was 10.4 µM (active).

Which Potency does the source give for `COc1cc2c(cc1OC)-c1cc(=Nc3c(C)cc(C)cc3C)n(C)c(=O)n1CC2` here?
Its Potency is 3.7 µM (active).

Which Potency does the source give for `COc1cc(C(=O)OCCCN2CCCN(CCCOC(=O)c3cc(OC)c(OC)c(OC)c3)CC2)cc(OC)c1OC` here?
Its Potency is 6.57 µM (active).

For `CNCCC(Oc1ccccc1OC)c1ccccc1` (stereo not given), which Potency is on record?
Its Potency is “inactive”.

With `CSc1ccc(C(=O)c2[nH]c(=O)[nH]c2C)cc1` as the compound, how does the Potency read?
The Potency was “inactive”.

With `CC1=C(C)C(=O)C(CCCCC#CCCCC#CCO)=C(C)C1=O` as the compound, how does the Potency read?
The Potency was 10.4 µM (active).

For `C[C@H](CS)C(=O)N1CCC[C@H]1C(=O)O`, which Potency is on record?
Its Potency is “inactive”.

For `Nc1nc(N)c2nc(-c3ccccc3)c(N)nc2n1`, which Potency is on record?
Its Potency is 8.28 µM (active).

With `O=C(O)CN(CCOCCOCCN(CC(=O)O)CC(=O)O)CC(=O)O` as the compound, how does the Potency read?
The Potency was “inactive”.

For `OCCN1CCN(CCCN2c3ccccc3C=Cc3ccccc32)CC1`, which Potency is on record?
The Potency was 13.1 µM (active).

Which Potency does the source give for `CCc1c(C)[nH]c2c1C(=O)C(CN1CCOCC1)CC2` (stereo not given) here?
The Potency was “inactive”.

With `CN(C)CC[C@@H](c1ccc(Br)cc1)c1ccccn1` as the compound, how does the Potency read?
Its Potency is “inactive”.

Which Potency does the source give for `C[N+](C)(C)CCOC(N)=O` here?
The Potency was “inactive”.

Which Potency does the source give for `Cc1ccc(=O)n(-c2ccccc2)c1` here?
The Potency was “inactive”.

Which Potency does the source give for `CCn1cc(C(=O)O)c(=O)c2cc3c(cc21)OCO3` here?
Its Potency is “inactive”.

Which Potency does the source give for `O=C1CC2(CCCC2)CC(=O)N1CCCCN1CCN(c2ncccn2)CC1` here?
The Potency was “inactive”.

Which Potency does the source give for `NC(=O)c1ncn([C@@H]2O[C@H](CO)[C@@H](O)[C@H]2O)c1O` here?
The Potency was “inactive”.

With `NC(Cc1ccc(Cl)cc1)C(=O)O` (stereo not given) as the compound, how does the Potency read?
The Potency was “inactive”.

Which Potency does the source give for `OCCN1CCN(CC/C=C2/c3ccccc3Sc3ccc(C(F)(F)F)cc32)CC1` here?
The Potency was 6.57 µM (active).

For `CCCCCN(CCCCC)C(=O)C(CCC(=O)O)NC(=O)c1ccc(Cl)c(Cl)c1` (stereo not given), which Potency is on record?
Its Potency is “inactive”.

With `COC(=O)[C@@H](N)Cc1ccc(O)c(O)c1` as the compound, how does the Potency read?
Its Potency is “inactive”.
